Results on 40 compounds are retold here after PubChem BioAssay (EPA / NIEHS).

Calls of active or inactive are those of the source. How the source made its calls: active means hit-call score of the fitted dose curve at least 0.9, where 1 is the maximum; inactive means score below 0.9.

Read-out in this experiment: Vascular cell adhesion molecule 1 (VCAM1), VCAM1 (gene 7412)
The experiment is described as follows: BSK_4H_VCAM1: BioMAP Diversity Plus: 4H Assay for Vascular cell adhesion molecule 1 (VCAM1) Biomarker Activity (AID 2283033). The settings on record: primary human endothelial cells (HUVEC); actives raise or lower the signal. As for the experimental part:
BSK_4H is a cell-based, multiplexed-readout assay that uses umbilical vein endothelium, a human vascular primary cell, with measurements taken at 24 hours after chemical dosing in a 96-well plate.BSK_4H_VCAM1 is an assay component measured in the BSK_4H assay. It measures VCAM-1 antibody related to regulation of gene expression using ELISA technology.Data from the assay component BSK_4H_VCAM1 was analyzed into 1 assay endpoint. This assay endpoint, BSK_4H_VCAM1, was analyzed with bidirectional fitting relative to DMSO as the negative control and baseline of activity. Using a type of binding reporter, gain or loss-of-signal activity can be used to understand changes in the signaling as they relate to the gene VCAM1. Furthermore, this assay endpoint can be referred to as a primary readout, because this assay has produced multiple assay endpoints where this one serves a signaling function. To generalize the intended target to other relatable targets, this assay endpoint is annotated to the cell adhesion molecules intended target family, where the subfamily is Immunoglobulin CAM.
The levels of cell surface (or secreted, indicated by the prefix "s") biomarker endpoints were measured by ELISA. Overt cytotoxicity to cells in confluent adherent cultures (all systems other than the BT system) was assessed by measuring total protein levels using sulforhodamine B (SRB) staining in parallel cultures at the time of biomarker measurements, indicated as SRB endpoints. For proliferation assays for adherent cell types, individual cell types are cultured at sub-confluence and relative cell numbers quantified by SRB staining at time points optimized for each system (48 h: 3C and CASM3C systems; 72 h: BT and HDF3CGF systems; 96 h: SAg system). SRB was performed by staining cells with 0.1% SRB after fixation with 10% TCA and reading wells at 560 nm.Viability and proliferation of PBMC (T cells) was quantified by Alamar Blue reduction for the SAg and BT systems. For PBMC viability (referred to as PBMC Cytotoxicity within the assay endpoint names), cells were plated (75,000/well in a 96-well plate) and then chemical samples added for 1 h before addition of activators, SEB and TSST-1 (20 ng/mL final concentration each). Cells were incubated for 90 h. Then, Alamar Blue (20 uL/well) (Invitrogen, Cat DAL1100) was added for 6 h, and the plates were read with a fluorescence microplate reader at 546/580 nm (excitation/emission). For PBMC proliferation, cells were plated and activated as above but incubated for only 16 h prior to addition of Alamar Blue. Plates were read after 6 h.
Take `COCC(=O)N(c1c(C)cccc1C)C(C)C(=O)OC` (stereo not given): the outcome was inactive.
For `COCC(C)N(C(=O)CCl)c1c(C)csc1C` (stereo not given), the result was inactive.
`Cc1cc(C)nc(Nc2ccccc2)n1`: the result was inactive.
For `CC(C)(C)C(=O)C(Oc1ccc(Cl)cc1)n1cncn1` (stereo not given), the outcome was inactive.
For the compound `CCOc1nc(C(Cl)(Cl)Cl)ns1`, the outcome was inactive.
The same measure, in the same setting: under `CC(C)Oc1cccc(NC(=O)c2ccccc2C(F)(F)F)c1` stands “inactive”; under `COc1cc(OC)nc(NC(=O)NS(=O)(=O)c2ncccc2OCC(F)(F)F)n1`, “inactive”; under `CCCN(CC)CC1COC2(CCC(C(C)(C)C)CC2)O1` (stereo not given), “inactive”.
Take `Nc1c(Cl)c(F)nc(OCC(=O)O)c1Cl`: the outcome was inactive.
`CCC(C)n1c(=O)[nH]c(C)c(Br)c1=O` (stereo not given): the outcome was inactive.
For `OC(c1ccc(Cl)cc1)(c1ccc(Cl)cc1)C(Cl)(Cl)Cl`, the AC50 – broadly, the concentration giving half of the maximal activity seen – was 28.3 µM (active).
On to `CC1(C)CON(Cc2ccccc2Cl)C1=O`, for which the outcome was inactive.
Still for that read-out and setting: under `CN=C=S` stands “inactive”; under `CNC(=O)N(C)c1nnc(C(C)(C)C)s1`, “inactive”.
With `CCCCOCN(C(=O)CCl)c1c(CC)cccc1CC`, the AC50 is 28.9 µM (active).
With `COc1cc(Cl)c(OC)cc1Cl`, the result was inactive.
On to `CS(=O)(=O)c1ccc(C(=O)C2C(=O)CCCC2=O)c([N+](=O)[O-])c1`, for which the outcome was inactive.
For the compound `CCOc1cc(C(C)(C)C)ccc1C1COC(c2c(F)cccc2F)=N1` (stereo not given), the AC50 was 37.4 µM (active).
Turning to `Cn1c(-c2ccccc2)cc(-c2ccccc2)[n+]1C`, the result was inactive.
In the case of `COc1ccc(-c2ccccc2)cc1NNC(=O)OC(C)C`, the outcome was inactive.
For the compound `COC(=O)NC(=S)Nc1ccccc1NC(=S)NC(=O)OC`, the AC50 is 0.312 µM (active).
Consider `O=C1C2CC=CCC2C(=O)N1SC(Cl)(Cl)Cl` (stereo not given), for which the result was inactive.
As for `Nc1cnn(-c2ccccc2)c(=O)c1Cl`, the result was inactive.
For `O=P(O)(O)CCCl`, the outcome was inactive.
The same measure, in the same setting: under `O=c1n(Cl)c(=O)n(Cl)c(=O)n1Cl` stands “inactive”.
Turning to `Cc1cnc(C2=NC(C)(C(C)C)C(=O)N2)c(C(=O)O)c1` (stereo not given), the outcome was inactive.
Consider `COC(=O)c1c(C(F)F)nc(C(F)(F)F)c(C2=NCCS2)c1CC(C)C`, for which the AC50 is 20 µM (active).
Consider `CCN(CC)c1nc(C)cc(OP(=S)(OC)OC)n1`, for which the outcome was inactive.
As for `CCNP(=S)(OC)O/C(C)=C/C(=O)OC(C)C` (stereo not given), the outcome was inactive.
Same read-out and setting: to `CCCC(=NOCC)C1=C(O)CC(CC(C)SCC)CC1=O` (stereo not given) belongs “inactive”; to `C=CCOC(=O)C(C)(C)OC(=O)c1cc(-n2c(=O)cc(C(F)(F)F)n(C)c2=O)ccc1Cl`, “inactive”.
With `CC(C)=CC1C(C(=O)OCc2coc(Cc3ccccc3)c2)C1(C)C` (stereo not given), the AC50 is 4.5 µM (active).
Take `CC(C)Nc1nc(Cl)nc(NC(C)C)n1`: the result was inactive.
On the same count and under the same terms, to `Clc1nc(Cl)nc(Nc2ccccc2Cl)n1` belongs “inactive”; to `C=C(C)CN(CC)c1c([N+](=O)[O-])cc(C(F)(F)F)cc1[N+](=O)[O-]`, “inactive”; to `CCNC(=O)NC(=O)C(C#N)=NOC`, “inactive”.
With `COP(=S)(OC)Oc1ccc([N+](=O)[O-])c(C)c1`, the result was inactive.
Regarding `COP(=S)(OC)SCn1nnc2ccccc2c1=O`, the outcome was inactive.
The same measure, in the same setting: under `CSC(=O)c1c(C(F)F)nc(C(F)(F)F)c(C(=O)SC)c1CC(C)C` stands “inactive”.
Regarding `N#Cc1c[nH]cc1-c1cccc2c1OC(F)(F)O2`, the half-maximal activity concentration (AC50) is 20 µM (active).
